# PubChem BioAssay AID449741 (Southern Research Specialized Biocontainment Screening …, 2010)
# Activity calls are given as the source filed them.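 How the source made its calls: active means inhibition above 30% at one or more tested concentrations in the dose response; inactive means inhibition below 30% at every tested concentration.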
# Assay: PhoP regulon inhibitors in S. Typhimurium, late-stage follow-up, GFP fluorescence, round 4, synthesized compounds (AID 449741)
row,SMILES,outcome
1,FC(F)(F)c1ccccc1NC(=S)NCc1ccc(Cl)cc1,inactive
2,O=C(Nc1ccc(Cl)cc1)N1CCN(Cc2ccccc2F)C1,inactive
3,S=C(NCc1ccccc1)NCc1ccc(Cl)cc1,inactive
4,COc1cccc(CNC(=S)Nc2ccncc2)c1,inactive
5,S=C(NCc1ccc(Cl)cc1)Nc1ccccn1,inactive
6,O=C(Nc1ccc(Cl)cc1)N1CCCN(Cc2cccc(F)c2)C1,inactive
7,S=C(NCc1ccc(Cl)cc1)Nc1ccc(I)cc1,inactive
8,S=C(NCc1ccc(Cl)cc1)Nc1ccccc1I,inactive
9,N#Cc1ccc(CN2CCCN(C(=O)Nc3ccc(Cl)cc3)C2)cc1,inactive
10,S=C(NCc1ccc(Cl)cc1)Nc1ccncn1,inactive
11,S=C(NCc1ccc(Cl)cc1)NN1CCOCC1,inactive
12,S=C(NCc1ccc(Cl)cc1)Nc1ccccc1Br,inactive
13,O=C(NC1CCCCC1)N1CCCN(Cc2ccccc2F)C1,inactive
14,O=C(Nc1ccc(Cl)cc1)N1CCCN(Cc2cccc(Br)c2)C1,inactive
15,S=C(NCc1ccc(Cl)cc1)Nc1cccc(Br)c1,inactive
16,CN1CCN(C(=S)NCc2ccc(Cl)cc2)CC1,inactive
17,S=C(NCc1ccc(Cl)cc1)NC1CCOCC1,inactive
18,Cc1ccccc1NC(=O)N1CCCN(Cc2ccccc2F)C1,inactive
19,S=C(NCc1ccc(Cl)cc1)NC1CCCCC1,inactive
20,FC(F)(F)c1ccc(NC(=S)NCc2ccc(Cl)cc2)cc1,inactive
